The nature of assay [1]: NCI Yeast Anticancer Drug Screen. Data for the rad50 strain (AID 155).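 Further: 0% = growth of vehicle-only cultures of the same strain.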 Particulars: S. cerevisiae rad50 strain growth inhibition, active compounds read high. The method in brief: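 Inhibition values express reduced yeast growth in compound-treated cultures relative to vehicle-treated controls.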
Assay [2] in a line: NCI Yeast Anticancer Drug Screen. Data for the sgs1 mgt1 strain (AID 161).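 Further: 0% = growth of cultures given vehicle only.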 Conditions: S. cerevisiae sgs1 mgt1 strain, active compounds read high. The gist of the method:
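Read-out: growth inhibition vs vehicle controls. Cells: mutant yeast strain deficient in DNA damage repair.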

Assay [3] is described as follows: NCI Yeast Anticancer Drug Screen. Data for the cln2 rad14 strain (AID 165).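 Further: 0% = growth equal to vehicle treated cultures.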 Particulars: S. cerevisiae cln2 rad14 strain, active compounds read high. The method in brief: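 Test compounds were added to cln2 rad14 yeast cultures; inhibition of growth was then determined by comparison with vehicle treatment.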
Assay [4] in a line: NCI Yeast Anticancer Drug Screen. Data for the bub3 strain (AID 167). Conditions: S. cerevisiae bub3 mutant strain, active compounds read high. The gist of the method:
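Steps: expose the mutant yeast strain to compound; grow alongside vehicle-treated cultures; measure growth; express inhibition against the vehicle cultures.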

A short description of assay [5]: NCI Yeast Anticancer Drug Screen. Data for the mlh1 rad18 strain (AID 175). Conditions: S. cerevisiae mlh1 rad18 strain growth inhibition, active compounds read high. The gist of the method: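 Inhibition values reflect reduced growth of mutant yeast versus vehicle-treated controls following compound exposure; the mutations affect DNA damage repair.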
A short description of assay [6]: NCI Yeast Anticancer Drug Screen. Data for the mec2-1 strain (AID 157). Particulars: S. cerevisiae mec2-1 strain, active compounds read high. The gist of the method:
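Each compound was tested on mec2-1 yeast, a strain altered in DNA damage repair or cell cycle control. Growth inhibition is reported relative to vehicle.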

[7] abbreviates: at 5.0 µM (retest, dose inferred, filed as 0.5).
Where [8] appears, read: at 50.0 µM (retest, dose inferred, filed as 5.0).

“And” between values parts separate entries of the source, which are not always exact repeats. Equal entries are not always repeated. The panel holds about 79,000 compounds, 15% with a hit somewhere; the sample as a whole holds those more often. Values without a mark were called inactive. The source made the active and inactive calls. No stated cut-off is given here; in the data, active means growth inhibition above about 70%; inactive means the rest.

For `CC(C)OP(=O)(CCCCCCCCC/C=C/c1ccc2c(c1)OCCOCCOCCOCCO2)OC(C)C`, the growth inhibition in assay [1] (setting [7]) was 20%; in assay [1] (setting [8]), 98% (active); in assay [1] (at 50.0 µM) it was 97.8% (active); in assay [2] (setting [7]) it was -4%; in assay [2] (setting [8]) it was 98% (active); in assay [2] (at 50.0 µM), 98.2% (active). Moreover, the growth inhibition in assay [3] (setting [7]) was 7%; in assay [3] (setting [8]), 98% (active); in assay [3] (at 50.0 µM), 97.3% (active); in assay [4] (setting [7]) it was -11%; in assay [4] (setting [8]), 99% (active); in assay [4] (at 50.0 µM) it was 98.3% (active). The figures for the growth inhibition in assay [5] (setting [7]), in assay [5] (setting [8]) and in assay [5] (at 50.0 µM) were 24%, 99% (active) and 98.1% (active), respectively.

For the compound `BrCc1ccc2ccc3ccc(CBr)nc3c2n1`, the growth inhibition was 2% in assay [1] (setting [7]); 83% (active) in assay [1] (setting [8]); 69.7% in assay [1] (at 50.0 µM); 11% in assay [2] (setting [7]); 95% (active) in assay [2] (setting [8]); 63.9% in assay [2] (at 50.0 µM). Further, the growth inhibition in assay [3] (setting [7]) is -12%; in assay [3] (setting [8]) it was 89% (active); in assay [3] (at 50.0 µM), 24.8%; in assay [4] (setting [7]), -4%; in assay [4] (setting [8]), 94% (active); in assay [4] (at 50.0 µM), 45%. The growth inhibition in assay [5] (setting [7]) is 8%; in assay [5] (setting [8]) it was 95% (active); in assay [5] (at 50.0 µM), 64.8%.

On to `Fc1cccc(CSc2ncnc3c2ncn3C2CCCS2)c1` (stereo not drawn), for which the growth inhibition in assay [1] (setting [7]) was 4%; in assay [1] (setting [8]) it was 70% (active); in assay [1] (at 50.0 µM), 84.9% (active); in assay [6] (setting [7]), 1%; in assay [6] (setting [8]), 87% (active); in assay [6] (at 50.0 µM), 90% (active). In addition, the growth inhibition was 6% in assay [2] (setting [7]); 92% (active) in assay [2] (setting [8]); 93.3% (active) in assay [2] (at 50.0 µM); 1% in assay [4] (setting [7]); 82% (active) in assay [4] (setting [8]); 90% (active) in assay [4] (at 50.0 µM). Moreover, the growth inhibition in assay [5] (setting [7]) was 3%; in assay [5] (setting [8]), 88% (active); in assay [5] (at 50.0 µM), 92.5% (active).

As for `O=[N+]([O-])/C=C\c1csc2ccccc12`, the growth inhibition in assay [6] (setting [7]) is 96% (active); in assay [6] (setting [8]), 98% (active); in assay [6] (at 50.0 µM), 99.6% (active); in assay [2] (setting [7]) it was 97% (active); in assay [2] (setting [8]), 99% (active); in assay [2] (at 50.0 µM) it was 99.5% (active). Further, the growth inhibition in assay [3] (setting [7]) is 81% (active); in assay [3] (setting [8]), 99% (active); in assay [3] (at 50.0 µM), 99.3% (active); in assay [4] (setting [7]) it was 92% (active); in assay [4] (setting [8]) it was 99% (active); in assay [4] (at 50.0 µM), 99.3% (active).

Consider `O=C(Nc1cc(Cl)cc(Cl)c1)C(F)(F)F`, for which the growth inhibition in assay [1] (setting [7]) was 27%; in assay [1] (setting [8]) it was 98% (active); in assay [1] (at 50.0 µM) it was 83.9% (active); in assay [6] (setting [7]), 34%; in assay [6] (setting [8]) it was 100% (active); in assay [6] (at 50.0 µM), 87.5% (active). The growth inhibition in assay [2] (setting [7]) is 37%; in assay [2] (setting [8]), 99% (active); in assay [2] (at 50.0 µM) it was 96.4% (active); in assay [4] (setting [7]), 96% (active); in assay [4] (setting [8]), 99% (active); in assay [4] (at 50.0 µM), 85% (active). In addition, the growth inhibition in assay [5] (setting [7]) was 59%; in assay [5] (setting [8]) it was 99% (active); in assay [5] (at 50.0 µM) it was 97.4% (active).

As for `[O-][n+]1ccc(Br)c(/C=C/c2ccccc2)c1`, the growth inhibition in assay [1] (setting [7]) is 0%; in assay [1] (setting [8]), 20%; in assay [1] (at 50.0 µM), 24.1%; in assay [2] (setting [7]) it was -2%; in assay [2] (setting [8]), 23%; in assay [2] (at 50.0 µM), 20%. In addition, the growth inhibition in assay [3] (setting [7]) was 0%; in assay [3] (setting [8]) it was 9%; in assay [3] (at 50.0 µM), 2.3%; in assay [4] (setting [7]) it was -5%; in assay [4] (setting [8]), 9%; in assay [4] (at 50.0 µM) it was 24.6%. Besides, the growth inhibition is 2% in assay [5] (setting [7]), 79% (active) in assay [5] (setting [8]) and 56.1% in assay [5] (at 50.0 µM).

Turning to `CC(=O)Oc1c(Br)cc(Br)cc1Br`, the growth inhibition is -5% in assay [6] (setting [7]); -34% in assay [6] (setting [8]); 6.7% in assay [6] (at 50.0 µM); 10% in assay [2] (setting [7]); 4% in assay [2] (setting [8]); 4.5% in assay [2] (at 50.0 µM). Moreover, the growth inhibition in assay [3] (setting [7]) was 2%; in assay [3] (setting [8]) it was -2%; in assay [3] (at 50.0 µM), 1.2%; in assay [4] (setting [7]), 10%; in assay [4] (setting [8]) it was 6%; in assay [4] (at 50.0 µM), 9.1%. Further, the growth inhibition in assay [5] (setting [7]) was 13%; in assay [5] (setting [8]) it was 20%; in assay [5] (at 50.0 µM), 0.9%.

On to `O=C1C(Cl)C(c2cc(Br)cc(Br)c2O)N1n1cnc2ccccc2c1=O` (stereo not drawn), for which the growth inhibition in assay [1] (setting [7]) was 15%; in assay [1] (setting [8]), 96% (active); in assay [1] (at 50.0 µM) it was 89.8% (active); in assay [6] (setting [7]) it was 35%; in assay [6] (setting [8]), 94% (active); in assay [6] (at 50.0 µM), 86.7% (active). The growth inhibition was 25% in assay [2] (setting [7]); 98% (active) in assay [2] (setting [8]); 94.5% (active) in assay [2] (at 50.0 µM); 22% in assay [4] (setting [7]); 98% (active) in assay [4] (setting [8]); 93% (active) in assay [4] (at 50.0 µM). Moreover, the growth inhibition in assay [5] (setting [7]) was 20%; in assay [5] (setting [8]), 98% (active); in assay [5] (at 50.0 µM) it was 97.7% (active).

In the case of `CCCCCCCCCCCCCCCCNC(C)c1ccccc1` (stereo not drawn), the growth inhibition in assay [1] (setting [7]) was 0%; in assay [1] (setting [8]), -3%; in assay [1] (at 50.0 µM), 98.1% (active); in assay [2] (setting [7]), 6%; in assay [2] (setting [8]), 4%; in assay [2] (at 50.0 µM) it was 99% (active). Moreover, the growth inhibition in assay [3] (setting [7]) is -9%; in assay [3] (setting [8]) it was -4%; in assay [3] (at 50.0 µM) it was 97.5% (active); in assay [4] (setting [7]), -6%; in assay [4] (setting [8]) it was -6%; in assay [4] (at 50.0 µM), 99% (active). Moreover, the growth inhibition was -2% in assay [5] (setting [7]), 9% in assay [5] (setting [8]) and 98.3% (active) in assay [5] (at 50.0 µM).

Turning to `OCC(O)C(O)C(O)C(O)C(SCc1ccccc1)SCc1ccccc1` (stereo not drawn), the growth inhibition was 9.5% and -3.9% and -5.4% in assay [1] (at 50.0 µM); -1.5% and -0.6% and 8.55% in assay [6] (at 50.0 µM); 6.25% and -7.1% and 8.7% in assay [2] (at 50.0 µM); -9.4% and -3.35% and -11.2% in assay [3] (at 50.0 µM); -3.7% and -7.25% and 2.05% in assay [4] (at 50.0 µM); 10.1% and 3.6% and 10.6% in assay [5] (at 50.0 µM).

For the compound `N#CS/C(Cl)=C(/C(Cl)=C(Cl)Cl)[N+](=O)[O-]`, the growth inhibition is 18% in assay [6] (setting [7]); 99% (active) in assay [6] (setting [8]); 70.7% (active) in assay [6] (at 50.0 µM); -3% in assay [2] (setting [7]); 98% (active) in assay [2] (setting [8]); 87.4% (active) in assay [2] (at 50.0 µM). In addition, the growth inhibition was -5% in assay [3] (setting [7]); 98% (active) in assay [3] (setting [8]); 48.6% in assay [3] (at 50.0 µM); -21% in assay [4] (setting [7]); 99% (active) in assay [4] (setting [8]); 85.7% (active) in assay [4] (at 50.0 µM). Besides, the growth inhibition was -15% in assay [5] (setting [7]), 99% (active) in assay [5] (setting [8]) and 81.2% (active) in assay [5] (at 50.0 µM).

On to `CC(=O)OC1SC(C)(C)n2c1nc1ccccc1c2=O` (stereo not drawn), for which the growth inhibition in assay [6] (setting [7]) is -5%; in assay [6] (setting [8]), 53%; in assay [6] (at 50.0 µM), 23.7%; in assay [2] (setting [7]), 6%; in assay [2] (setting [8]) it was 51%; in assay [2] (at 50.0 µM), 41%. Also, the growth inhibition in assay [3] (setting [7]) is -8%; in assay [3] (setting [8]), 43%; in assay [3] (at 50.0 µM), 69.4%; in assay [4] (setting [7]), 1%; in assay [4] (setting [8]) it was 39%; in assay [4] (at 50.0 µM), 18.8%. Also, the growth inhibition in assay [5] (setting [7]) was 2%; in assay [5] (setting [8]) it was 50%; in assay [5] (at 50.0 µM), 72% (active).

These data come from PubChem BioAssay (NCI).
